In the library only some 13% were active in any assay of this set; here they are far more common.
Pf growth 96h: P. falciparum growth inhibition at 96 hours | P. falciparum luciferase reporter growth, 96 h | AID 504834 | Potency, µM (doses to about 28.7 µM), usual class: inhibitors | 320,000 compounds, 6.9% hits
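Two parasite generations (96 h, 37 C, 5% CO2) of compound exposure in infected erythrocytes (0.05% parasitemia, 2% hematocrit). Luciferase-reporter P. falciparum; decreased luminescence indicates inhibited growth, aimed at apicoplast-acting delayed death.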
Pf growth 48h: inhibits P. falciparum growth in the first generation, 48 h. Potency, µM (top dose mostly 28.7 µM), actives largely listed as inhibitors. P. falciparum luciferase growth in erythrocytes, 48 h. 310,000 compounds, 5.9% hits. AID 504832
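Compounds are pin-transferred into medium, infected erythrocytes (2% hematocrit, 0.1% parasitemia final) are added, and plates sit one parasite generation at 37 C in 5% CO2. Detection reagent is then added and luminescence measured.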
HCMV inh: inhibitors of human cytomegalovirus; AID 1259415; HFF cells, HCMV-luciferase reporter, 72 h; active compounds read low; 410,000 compounds, 4.5% hits; activity change, negative = inhibition, % at 57.5 µM; in the data active = activity change below about -60%; inconclusive = no clear call, values can overlap the other calls; inactive = above about -39%
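Two compound doses tested in HFFs infected with HCMV-luciferase, MOI 1 PFU/cell, 72 h at 37C. Lysate luminescence read with OneGlo; data normalized against buffer-only and 10uM Salinomycin inhibitor controls.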
HCV inhibitor: blocks hepatitis C virus | Huh7.5.1 HCVcc-Cre infection, luciferase reporter, 44 h | Potency, µM (top dose mostly 41.8 µM), actives largely listed as inhibitors | AID 651820 | 340,000 compounds, 3.4% hits
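After 44 h co-culture of compound, cells and HCVcc-Cre (~0.5 moi), substrate is added for 15 min at room temperature and luciferase measured over 15 sec. Cells were seeded at 1,000/well and pre-cultured 4 h.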
Hits are given with their value. Unless noted, calls follow the shape of the dose curve; as a rule, active = well fitted inhibition curve with a large enough effect; inconclusive = small, poorly fitted or top-dose-only effect, or another doubt; inactive = no such curve, though single readings can be large or run the other way.

Results for Cc1ccc(N(C)C(=O)Oc2ccc(C(=O)c3ccc(Cl)cc3)cc2)cc1 ?
Pf growth 96h: 4.7µM; Pf growth 48h: inactive; HCMV inh: inactive; HCV inhibitor: inactive

What do the screens show for `CC(=O)Nc1cc(-c2cccc(N)c2)cn2c(-c3ccccc3)cnc12`?
HCMV inh: inactive

How did COCCn1c(SCC(=O)Nc2ccc(C(F)(F)F)cc2)nc2c([nH]c3ccccc32)c1=O do in these assays?
HCMV inh: inactive

How did Cc1ccc2c(c1)c(=O)c1c3n2CCN(CC#N)C3CC1 (centres undefined) do in these assays?
Pf growth 96h: inactive; Pf growth 48h: inactive; HCMV inh: inconclusive; HCV inhibitor: inactive

How did CCOC(=O)Cc1csc(NC(=S)NC(=O)c2ccccc2)n1 do in these assays?
Pf growth 96h: inactive; Pf growth 48h: inconclusive; HCMV inh: -65; HCV inhibitor: inactive

Results for N#CCCN(C(=O)COC(=O)c1cccc(S(=O)(=O)N2CCCC2)c1)c1ccc(F)cc1 ?
Pf growth 96h: inconclusive; Pf growth 48h: inconclusive; HCMV inh: -75

What do the screens show for `COc1ccccc1N1CCN(C(=O)c2ccccc2SCC(=O)NCc2ccco2)CC1`?
Pf growth 96h: inactive; Pf growth 48h: inconclusive; HCMV inh: inactive; HCV inhibitor: inactive

What do the screens show for `Cc1ccc2c(c1)nnn2C1CCN(CC(=O)N(c2ccccc2)c2ccccc2)CC1`?
Pf growth 96h: 11.7µM; Pf growth 48h: 6.57µM; HCMV inh: -69.9; HCV inhibitor: inconclusive

What do the screens show for `N#CC(C#N)=Cc1cc(O)c(O)c(O)c1`?
Pf growth 96h: 10.7µM; Pf growth 48h: 7.57µM

Results for CCOC(=O)Cc1csc(NC(=O)c2ccc(C)cc2)n1 ?
Pf growth 96h: inactive; Pf growth 48h: inactive; HCMV inh: inactive; HCV inhibitor: inactive

Results for CCC1CCCCN1S(=O)(=O)c1ccc(NC(=O)c2cccnc2)cc1 (centres undefined) ?
Pf growth 96h: inactive; Pf growth 48h: inactive; HCMV inh: inactive

How did CCn1c(N)c(C(=O)Nc2ccccc2C(=O)OC)sc1=S do in these assays?
Pf growth 96h: 13µM; Pf growth 48h: inactive; HCMV inh: inactive; HCV inhibitor: 10µM

Results for CCCCCCCCCCCCCCCC(=O)O ?
Pf growth 96h: inactive; Pf growth 48h: inactive

How did Cn1cnnc1SCC(=O)N1c2ccccc2-c2c(ssc2=S)C1(C)C do in these assays?
Pf growth 48h: inactive

What do the screens show for `Oc1ccc(C=NCC2COc3ccccc3O2)cc1` (centres undefined)?
Pf growth 96h: inactive; Pf growth 48h: inactive; HCMV inh: inactive; HCV inhibitor: inactive

How did O=C(OCC1COc2ccccc2O1)c1c(F)cccc1F (centres undefined) do in these assays?
Pf growth 96h: inconclusive; Pf growth 48h: 4.15µM; HCMV inh: inactive; HCV inhibitor: inactive

What do the screens show for `COc1ccccc1NS(=O)(=O)c1cccc(C(=O)NCC(c2ccccc2OC)N2CCCC2)c1` (centres undefined)?
Pf growth 96h: inconclusive; Pf growth 48h: 8.3µM; HCMV inh: inactive; HCV inhibitor: inactive

How did CCc1ccccc1NC(=O)c1ccc2c(SCC(=O)O)c3c(nc2c1)CCC3 do in these assays?
HCMV inh: inactive

Results for COc1ccc2oc(C(=O)NC3(C)CCS(=O)(=O)C3)c(C)c2c1 (centres undefined) ?
Pf growth 96h: inactive; Pf growth 48h: inactive; HCMV inh: -101; HCV inhibitor: inconclusive

Results for CCc1cc(=O)oc2cc(C)cc(OCC(=O)NC3CC3)c12 ?
Pf growth 96h: inconclusive; Pf growth 48h: 11.7µM; HCMV inh: inactive; HCV inhibitor: inactive

What do the screens show for `NC(N)=NCC1COc2ccccc2O1` (centres undefined)?
Pf growth 96h: 2.13µM; Pf growth 48h: inconclusive

What do the screens show for `O=c1cccc2n1CC1CC2CN(Cc2cccc(Cl)c2Cl)C1` (centres undefined)?
Pf growth 48h: 4.7µM; HCMV inh: inconclusive; HCV inhibitor: inconclusive

How did O=C(Nc1ccc(F)cc1)C1CCC(CNc2c(N3CCCCC3)c(=O)c2=O)CC1 (centres undefined) do in these assays?
Pf growth 96h: inconclusive; Pf growth 48h: 12µM; HCMV inh: inconclusive; HCV inhibitor: inactive

What do the screens show for `CC(C)c1ccc(CN2C(=O)C(n3cccc3)c3cccc(F)c32)cc1` (centres undefined)?
HCMV inh: inactive

How did CCCCN(C(=O)c1ccc2c(c1)NC(=O)CS2)c1ccccc1 do in these assays?
Pf growth 96h: inactive; Pf growth 48h: inconclusive; HCMV inh: -100.3; HCV inhibitor: inconclusive

How did COc1ccc(CN2C(=O)C(n3cccc3)c3cc(OC)ccc32)cc1 (centres undefined) do in these assays?
HCMV inh: inactive

Results for O=c1c2ccccc2nc(/C=C/c2cccc(Br)c2)n1CCCO ?
Pf growth 96h: 13µM; Pf growth 48h: inconclusive; HCMV inh: -92; HCV inhibitor: inconclusive

What do the screens show for `Cc1ccc(S(=O)(=O)c2cn(CC(=O)Nc3ccc(F)cc3)c3cc4c(cc3c2=O)OCO4)cc1`?
HCMV inh: inactive

Results for CCN(CC)S(=O)(=O)c1ccc2oc(C(=O)Nc3ccc(OC)cc3OC)c(C)c2c1 ?
Pf growth 96h: inconclusive; Pf growth 48h: inconclusive; HCMV inh: inactive; HCV inhibitor: inactive

How did COc1cc(NS(=O)(=O)c2ccc(NC(=S)NC(=O)c3sc4ccccc4c3Cl)cc2)nc(OC)n1 do in these assays?
Pf growth 96h: 12µM; Pf growth 48h: inactive; HCMV inh: inactive; HCV inhibitor: inactive

Results for COC(=O)c1cccc(-n2c(CCC(=O)O)ccc2-c2ccc(OC)cc2)c1 ?
HCMV inh: inactive

How did CCOc1ccc(CNC(=S)N/N=C\c2ccc([N+](=O)[O-])cc2)cc1 do in these assays?
Pf growth 96h: inconclusive; Pf growth 48h: 13µM; HCMV inh: inactive; HCV inhibitor: inactive

How did COc1cccc(C(=O)/C=C/Nc2ccc(S(=O)(=O)Nc3cc(OC)nc(OC)n3)cc2)c1 do in these assays?
Pf growth 96h: inactive; Pf growth 48h: inactive; HCMV inh: inactive; HCV inhibitor: inactive

What do the screens show for `O=C(CSc1nnc(NC(=O)C2CC2)s1)Nc1cccc(F)c1`?
Pf growth 96h: 2.9µM; Pf growth 48h: inactive; HCMV inh: inactive; HCV inhibitor: inactive

What do the screens show for `CCCn1c(C(C)Nc2nc(-c3ccc(C)cc3)cs2)nc2ccccc21` (centres undefined)?
Pf growth 96h: 9.3µM; Pf growth 48h: inconclusive; HCMV inh: inactive; HCV inhibitor: inconclusive

Results for Cc1nc2ccccc2n1C(c1cccnc1)c1nc2ccccc2[nH]1 (centres undefined) ?
HCMV inh: -79

What do the screens show for `O=C(NCc1ccc(F)cc1)C(=O)Nc1nc(C23CC4CC(CC(C4)C2)C3)cs1`?
Pf growth 96h: inactive; Pf growth 48h: 12µM; HCMV inh: inconclusive; HCV inhibitor: inconclusive

Results for CN=Cc1sc2ccccc2c1O ?
Pf growth 96h: inconclusive; Pf growth 48h: inactive; HCMV inh: inactive; HCV inhibitor: inactive

How did Cc1ccc(Cl)cc1N(C)C(=O)c1cc2ccc3cccnc3c2[nH]1 do in these assays?
HCMV inh: inactive

Results for CCOC(=O)c1[nH]c(C)c(C(=O)NCCC2=CCCCC2)c1C ?
Pf growth 96h: 5.22µM; Pf growth 48h: inactive; HCMV inh: inactive; HCV inhibitor: inactive

How did O=c1cccc2n1CC1CC2CN(Cc2c(F)cccc2Cl)C1 (centres undefined) do in these assays?
Pf growth 96h: 9.3µM; Pf growth 48h: inactive; HCMV inh: inactive; HCV inhibitor: inactive

How did O=[N+]([O-])c1cc(-c2csc(NC(CO)c3nc4ccccc4n3CCOCCO)n2)ccc1Cl (centres undefined) do in these assays?
HCMV inh: inactive; HCV inhibitor: inconclusive

Screening results deposited in PubChem by National Center for Advancing Translational Sciences (NCATS).
